Assay results published in PubChem BioAssay (EPA / NIEHS).
Results filed as inconclusive are left out. The source holds several records for some structures; these can differ, active in one and inactive in another. Active and inactive are the calls of the source. How the source made its calls, unless noted: active means hit-call score of the fitted dose curve at least 0.9, where 1 is the maximum; inconclusive means response in the unintended direction; inactive means score below 0.9.

Experiments:
[1] = target: human Norepinephrine Transporter (NET), SLC6A2 (gene 6530) (UniProt P23975); assay: NVS_TR_hNET: NovaScreen (NVS) Transporter Assay for human Norepinephrine Transporter (NET) (AID 2283377);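 further: cell-free membrane protein extracted from CHO cells expressing human NET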;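 on AC50: displacement of radioligand from human NET seen as loss of scintillation signal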
human Norepinephrine Transporter (NET), SLC6A2 (gene 6530), sequence (P23975 whole entry, looked up): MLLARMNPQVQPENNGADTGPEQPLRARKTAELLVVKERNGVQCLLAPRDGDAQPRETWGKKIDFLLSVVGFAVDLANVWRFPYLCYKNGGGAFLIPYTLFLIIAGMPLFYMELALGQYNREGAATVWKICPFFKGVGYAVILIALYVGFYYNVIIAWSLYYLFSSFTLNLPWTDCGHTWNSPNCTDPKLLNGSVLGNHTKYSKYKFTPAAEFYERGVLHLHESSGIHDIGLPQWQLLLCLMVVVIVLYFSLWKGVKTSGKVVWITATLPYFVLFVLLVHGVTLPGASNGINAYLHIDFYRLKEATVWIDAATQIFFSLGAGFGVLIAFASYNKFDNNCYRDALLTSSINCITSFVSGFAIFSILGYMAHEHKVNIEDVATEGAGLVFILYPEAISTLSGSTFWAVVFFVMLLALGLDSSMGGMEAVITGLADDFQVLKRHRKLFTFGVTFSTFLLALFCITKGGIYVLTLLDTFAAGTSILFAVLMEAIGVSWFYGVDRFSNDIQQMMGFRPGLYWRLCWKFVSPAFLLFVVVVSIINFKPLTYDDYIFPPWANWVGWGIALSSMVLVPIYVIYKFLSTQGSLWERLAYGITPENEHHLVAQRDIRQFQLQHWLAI
Method in brief: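 CHO cell extracts expressing the transporter; tritiated or iodinated tracer displaced competitively; filtration plus scintillation readout at 1 h. Single-point duplicates at 25 uM, concentration series for follow-up; activity = signal drop relative to DMSO.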

[2] = target: mouse Estrogen Receptor alpha (Era), Esr1 (gene 13982) (UniProt P19785); assay: NVS_NR_mERa: NovaScreen (NVS) Nuclear Receptor Binding Assay for mouse Estrogen Receptor alpha (Era) (AID 2283378);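 further: hit means loss of bound radioligand signal relative to DMSO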
mouse Estrogen Receptor alpha (Era), Esr1 (gene 13982), sequence (P19785 whole entry, looked up): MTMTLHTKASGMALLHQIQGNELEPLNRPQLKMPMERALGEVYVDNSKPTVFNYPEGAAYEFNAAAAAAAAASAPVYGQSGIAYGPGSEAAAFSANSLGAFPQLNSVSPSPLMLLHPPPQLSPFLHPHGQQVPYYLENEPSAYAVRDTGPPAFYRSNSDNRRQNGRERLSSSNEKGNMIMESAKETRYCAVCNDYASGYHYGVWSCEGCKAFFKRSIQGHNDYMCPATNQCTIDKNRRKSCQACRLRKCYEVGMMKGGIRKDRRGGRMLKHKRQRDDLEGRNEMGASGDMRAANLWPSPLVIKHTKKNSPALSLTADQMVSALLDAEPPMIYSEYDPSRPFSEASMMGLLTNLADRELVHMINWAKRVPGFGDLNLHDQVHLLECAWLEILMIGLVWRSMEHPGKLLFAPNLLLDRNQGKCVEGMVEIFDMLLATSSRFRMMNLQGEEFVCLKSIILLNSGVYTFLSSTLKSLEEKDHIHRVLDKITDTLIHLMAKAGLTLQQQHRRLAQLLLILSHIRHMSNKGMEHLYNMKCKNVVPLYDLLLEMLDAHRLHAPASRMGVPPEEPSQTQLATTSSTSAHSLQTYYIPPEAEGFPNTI
Method in brief: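 Test chemicals competed against a specific radioligand for binding to cell-free mouse Era. Duplicate wells at 25 uM were read 18 hours later by filter-based radiodetection, with loss of signal against DMSO scored as activity.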

[3] = target: Agonist Androgen Response Element (ARE), AR (gene 367) (UniProt P10275); assay: OT_AR_ARELUC_AG_1440: Odyssey Thera (OT) 24-hour CHO-K1 Luciferase Assay for Agonist Androgen Response Element (ARE) (AID 2283379)
Agonist Androgen Response Element (ARE), AR (gene 367), sequence (P10275 whole entry, looked up): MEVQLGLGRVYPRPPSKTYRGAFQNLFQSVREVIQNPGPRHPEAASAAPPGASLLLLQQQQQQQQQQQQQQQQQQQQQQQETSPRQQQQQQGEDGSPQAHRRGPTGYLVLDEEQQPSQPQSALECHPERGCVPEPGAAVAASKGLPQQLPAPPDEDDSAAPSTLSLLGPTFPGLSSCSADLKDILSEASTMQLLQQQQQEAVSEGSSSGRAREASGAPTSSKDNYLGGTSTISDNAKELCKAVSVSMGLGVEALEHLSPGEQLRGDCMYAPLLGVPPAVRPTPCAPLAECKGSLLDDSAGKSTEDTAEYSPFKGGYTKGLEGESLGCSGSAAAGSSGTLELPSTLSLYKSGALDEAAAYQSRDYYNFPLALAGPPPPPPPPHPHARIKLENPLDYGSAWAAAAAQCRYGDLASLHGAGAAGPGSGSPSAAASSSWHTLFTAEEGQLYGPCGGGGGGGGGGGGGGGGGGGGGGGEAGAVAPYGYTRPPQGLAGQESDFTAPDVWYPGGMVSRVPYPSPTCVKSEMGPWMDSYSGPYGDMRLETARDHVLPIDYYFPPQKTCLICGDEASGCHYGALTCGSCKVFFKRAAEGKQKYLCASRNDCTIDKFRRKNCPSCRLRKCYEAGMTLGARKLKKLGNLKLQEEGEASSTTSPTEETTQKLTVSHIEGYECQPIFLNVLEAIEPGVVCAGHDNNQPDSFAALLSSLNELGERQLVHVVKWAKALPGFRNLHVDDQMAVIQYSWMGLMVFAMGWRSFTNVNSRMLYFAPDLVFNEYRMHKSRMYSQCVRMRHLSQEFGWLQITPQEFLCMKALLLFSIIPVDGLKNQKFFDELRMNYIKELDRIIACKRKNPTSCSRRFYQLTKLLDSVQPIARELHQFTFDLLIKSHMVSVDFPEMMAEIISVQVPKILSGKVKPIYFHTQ
Method in brief: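 Gain-of-signal reporter endpoint: cells (CHO-K1, hamster) are treated 24 h, luciferin/ATP reagent added, and luminescence compared with DMSO baseline.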

[4] = target: Estrogen receptor beta (Homo sapiens) (UniProt Q92731); assay: OT_ER_ERbERb_1440: Odyssey Thera (OT) 24-hour HEK293T Protein-Complementation Assay for Estrogen Receptor-beta/-beta Homodimer (AID 2283380);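 further: scored as signal increase over DMSO baseline for both agonists and antagonists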
Estrogen receptor beta (Homo sapiens), sequence (Q92731 whole entry, looked up, the tested form may be a part): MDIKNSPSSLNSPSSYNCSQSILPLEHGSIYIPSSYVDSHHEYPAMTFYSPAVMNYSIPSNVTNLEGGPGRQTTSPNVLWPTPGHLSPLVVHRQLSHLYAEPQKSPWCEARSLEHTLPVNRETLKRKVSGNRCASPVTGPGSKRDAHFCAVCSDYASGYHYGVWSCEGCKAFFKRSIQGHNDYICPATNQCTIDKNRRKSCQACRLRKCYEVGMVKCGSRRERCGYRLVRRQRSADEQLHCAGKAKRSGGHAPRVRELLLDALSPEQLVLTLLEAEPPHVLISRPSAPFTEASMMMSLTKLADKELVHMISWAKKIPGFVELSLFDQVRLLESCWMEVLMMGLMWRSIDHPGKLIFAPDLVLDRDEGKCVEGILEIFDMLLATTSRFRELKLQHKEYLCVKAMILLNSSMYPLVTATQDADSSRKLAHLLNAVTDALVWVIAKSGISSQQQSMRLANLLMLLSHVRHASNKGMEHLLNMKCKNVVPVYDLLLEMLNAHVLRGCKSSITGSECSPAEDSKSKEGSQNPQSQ
Method in brief: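 HEK293T cells stably expressing ER beta LBD (aa 310-547) homodimer fragment-complementation reporter, dosed 24 h. Cells formaldehyde-fixed, Draq5-stained; gain in nuclear (agonist) or nuclear plus cytoplasmic (antagonist) fluorescence versus DMSO read by laser scanning cytometry.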

[5] = target: Estrogen receptor (Homo sapiens) (UniProt P03372); assay: OT_ERa_GFPERaERE_0480: Odyssey Thera (OT) 8-hour HeLa Transcription Induction Assay for Estrogen Receptor (AID 2283381; active means hit-call score of the fitted dose curve at least 0.9, where 1 is the maximum; inactive means score below 0.9)
Estrogen receptor (Homo sapiens), sequence (P03372 whole entry, looked up): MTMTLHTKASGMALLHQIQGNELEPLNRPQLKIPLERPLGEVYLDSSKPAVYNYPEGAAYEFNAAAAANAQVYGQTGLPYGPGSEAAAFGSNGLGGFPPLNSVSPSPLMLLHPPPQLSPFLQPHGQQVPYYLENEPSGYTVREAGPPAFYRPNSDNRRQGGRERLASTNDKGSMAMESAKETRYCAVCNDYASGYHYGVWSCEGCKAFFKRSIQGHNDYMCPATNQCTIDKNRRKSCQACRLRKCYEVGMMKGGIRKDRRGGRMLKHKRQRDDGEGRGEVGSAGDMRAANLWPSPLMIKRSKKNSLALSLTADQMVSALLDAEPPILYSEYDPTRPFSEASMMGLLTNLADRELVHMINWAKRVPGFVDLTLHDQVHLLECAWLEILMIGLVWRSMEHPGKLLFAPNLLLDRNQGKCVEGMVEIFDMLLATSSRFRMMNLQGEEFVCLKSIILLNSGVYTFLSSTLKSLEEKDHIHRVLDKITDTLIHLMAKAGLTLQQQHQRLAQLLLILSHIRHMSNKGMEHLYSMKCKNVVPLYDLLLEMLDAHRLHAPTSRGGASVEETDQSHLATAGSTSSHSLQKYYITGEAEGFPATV
Method in brief: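 An 8 h HeLa transcription-induction format with a GFP reporter under ERE control, read by fluorescence microscopy; single endpoint fitted positively with DMSO as baseline.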

[6] = target: Estrogen receptor (Homo sapiens) (UniProt P03372); assay: OT_ERa_GFPERaERE_0120: Odyssey Thera (OT) 2-hour HeLa Transcription Induction Assay for Estrogen Receptor (AID 2283382)
Method in brief: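 Two-hour compound treatment of HeLa cells preceded microscopy imaging of an inducible fluorescent reporter. Image-based quantification gave one endpoint, analysed for signal increase relative to DMSO controls.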

Structure (SMILES): c1ccc2c(c1)CCC2
- outcome [1]: inactive

Structure (SMILES): CCCCCCc1ccc(N)cc1
- AC50 [2]: 0.138 µM (active)
- outcome [3]: inactive
- outcome [4]: inactive
- outcome [5]: inactive
- outcome [6]: inactive

Structure (SMILES): O=C(O)c1cccc(C(=O)O)n1
- outcome [4]: inactive
- outcome [5]: inactive
- outcome [6]: inactive

Structure (SMILES): CCCCCCCCCCCCCCC
- outcome [1]: inactive
- outcome [4]: inactive

Structure (SMILES): CCc1ccccc1O
- outcome [4]: inactive
- outcome [5]: inactive
- outcome [6]: inactive

Structure (SMILES): CCCCCCOC(=O)c1ccc(O)cc1
- AC50 [2]: 3.82 µM (active)

Structure (SMILES): O=S(=O)(O)c1ccccc1
- outcome [4]: inactive

Structure (SMILES): Cc1cc(Cc2cc(C)cc(C(C)(C)C)c2O)c(O)c(C(C)(C)C)c1
- outcome [4]: inactive
- outcome [5]: inactive
- outcome [6]: inactive

Structure (SMILES): CC(C)(C)c1ccc(O)c(O)c1
- AC50 [1]: 18.4 µM (active)
- outcome [1]: inactive

Structure (SMILES): c1cnc2c(c1)ccc1cccnc12
- outcome [4]: inactive

Structure (SMILES): NS(=O)(=O)O
- outcome [4]: inactive

Structure (SMILES): Oc1cc2ccccc2cc1O
- outcome [1]: inactive

Structure (SMILES): O=C1NS(=O)(=O)c2ccccc21
- outcome [4]: inactive

Structure (SMILES): CCCCCCCCCCCCCC[n+]1ccccc1
- outcome [2]: inactive

Structure (SMILES): CCCCc1oc2ccccc2c1C(=O)c1cc(I)c(OCCN(CC)CC)c(I)c1
- outcome [4]: inactive
- outcome [5]: inactive
- outcome [6]: inactive

Structure (SMILES): Cc1ccc(S(=O)(=O)O)cc1
- outcome [4]: inactive

Structure (SMILES): NCc1cccc(CN)c1
- AC50 [2]: 6.34 µM (active)
- outcome [4]: inactive
- outcome [5]: inactive
- outcome [6]: inactive

Structure (SMILES): CCCCCCC(C)(C)C(=O)O
- outcome [3]: inactive
- outcome [4]: inactive
- outcome [5]: inactive
- outcome [6]: inactive

Structure (SMILES): CC(=O)Nc1ccc(O)cc1
- outcome [3]: inactive
- outcome [4]: inactive

Structure (SMILES): NCCN
- outcome [5]: inactive
- outcome [6]: inactive

Structure (SMILES): CCCCCC(C)OC(=O)COc1ccc(Cl)c2cccnc12 (stereo not drawn)
- outcome [5]: inactive
- outcome [6]: inactive

Structure (SMILES): Nc1cc(Cl)c(-c2cc(Cl)c(N)cc2Cl)cc1Cl
- AC50 [2]: 0.389 µM (active)

Structure (SMILES): Cc1cc(C(C)(C)C)c(O)c(C(C)(C)C)c1
- outcome [4]: inactive

Structure (SMILES): C[C@]12CC[C@@H]3c4ccc(O)cc4CC[C@H]3[C@@H]1CC[C@@H]2OC(=O)CCC1CCCC1
- AC50 [2]: 0.0452 µM (active)

Structure (SMILES): C=Cc1ccc(O)c(OC)c1
- AC50 [1]: 19.1 µM (active)

Structure (SMILES): COc1cc([N+](=O)[O-])ccc1N
- outcome [3]: inactive
- AC50 [4]: 28.4 µM (active)
- outcome [5]: inactive
- outcome [6]: inactive

Structure (SMILES): Cc1[nH]nc2c1N=C(c1ccccc1Cl)c1cc([N+](=O)[O-])ccc1N2
- outcome [4]: inactive
